Among the data in PubChem BioAssay are composite z-score and z-score values, retold here.

Assay [1] in a line: binders of probe aFSTL3 on microarray, primary screen, stem cell growth factor project, biochemical, small-molecule microarray, fluorescence 635/667 (AID 1064).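 Note: measures binding of the biotinylated anti-FSTL3 antibody to printed compounds.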 To be noted: higher = more signal.
Assay [2] in a line: binders from COS7 lysate, DM2A8 probe, primary screen, torsin A project, cell lysate, small-molecule microarray, fluorescence 635/667 (AID 1065). To be noted: higher = more signal, COS7 lysate expressing mutant human TOR1A.
The nature of assay [3]: binders of probe aFGF2 on microarray, primary screen, stem cell growth factor project, biochemical, small-molecule microarray, fluorescence 635/667 (AID 1067).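 Note: measures binding of biotinylated aFGF2 protein to printed compounds on slides; z-score merges feature fluorescence and signal-to-noise across triplicate slides.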 To be noted: higher = more signal.
Assay [4] can be described thus: binders of probe aFGF10 on microarray, primary screen, stem cell growth factor project, biochemical, small-molecule microarray, fluorescence 635/667 (AID 1071).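 Note: score merges 667 nm spot intensity and signal to noise from triplicate slides.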 To be noted: higher = more signal.
The target of assay [5] is Neurogenic locus notch homolog protein 2 (Homo sapiens) (UniProt Q04721). The assay is described as follows: Notch2 binders on small-molecule microarrays, primary screen, biochemical, small-molecule microarray, 635 nm fluorescence, stem cell growth factors (AID 1073). Conditions: Notch2 binding, higher = more signal.
For assay [6], the target named is Pro-neuregulin-1, membrane-bound isoform (Homo sapiens) (UniProt Q02297). The assay is described as follows: NRG1 binders on small-molecule microarrays, primary screen, psychiatric disease protein project, biochemical, small-molecule microarray, fluorescence 635/667 (AID 1075).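 Note: score combines 667 nm spot fluorescence with signal to noise.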 To be noted: NRG1 binding, 635 nm fluorescence, higher = more signal.
The subject of assay [7] is Neuregulin-1 EGF-like domain. In words: binders of neuregulin-1 EGF-like domain, primary screen, biochemical, small-molecule microarray, 635 nm fluorescence (AID 1081).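 Note: binding of the protein to compounds printed on small-molecule microarray slides.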 Conditions: small-molecule microarray binding, higher = more signal.
A short description of assay [8]: FRG1 promoter luciferase signal modulators, primary screen, FRG1 inhibition for FSHD, cell-based, C2C12 myotubes, firefly/Renilla luciferase, luminescence (AID 1084). Conditions: higher = more signal, called active from +8 up or from −8 down.
The nature of assay [9]: binders of probe aFST on microarray, primary screen, stem cell growth factor project, biochemical, small-molecule microarray, fluorescence 635/667 (AID 1086).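 Note: score merges 667 nm fluorescence with signal-to-noise of each printed compound spot.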 Conditions: higher = more signal.
Assay [10] in a line: binders of probe aHhip on microarray, primary screen, stem cell growth factor project, biochemical, small-molecule microarray, fluorescence 635/667 (AID 1087).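 Note: score merges spot fluorescence at 667nm with spot signal to noise ratio.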 Conditions: higher = more signal.
For assay [11], the system named is PRMT1 (protein arginine N-methyltransferase 1). The assay is described as follows: PRMT1 binders on small-molecule microarrays, primary screen, biochemical, small-molecule microarray, 635 nm fluorescence (AID 1088).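 Note: binding of Prmt1 protein to compounds spotted on small-molecule microarray slides.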 To be noted: small-molecule microarray binding, higher = more signal.
The nature of assay [12]: yeast growth modulation, basal conditions, primary screen, YJM789 clinical isolate, OD600, 24 h (AID 1089).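 Note: growth of clinical yeast isolate S. cerevisiae YJM 789 seeded 1000 cells per well; test concentration not given here.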 Conditions: S. cerevisiae YJM789 growth, higher = more signal, called active from +8 up or from −8 down.
The nature of assay [13]: fission yeast growth modulation, primary screen, strain 972, OD600, 24 h, no modulator (AID 1090).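 Note: basal condition with compound alone and no growth modifier present; test concentration not given here.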 Conditions: S. pombe 972 growth, higher = more signal, called active from +8 up or from −8 down.
Assay [14] is described as follows: S. cerevisiae growth modulation with rapamycin, primary screen, strain BY4716, OD600, 96 h (AID 1091). Note: test concentration not given here. Conditions: higher = more signal, called active from +8 up or from −8 down.
The target of assay [15] is Torsin-1A-interacting protein 2 (Homo sapiens) (UniProt Q8NFQ8). The assay is described as follows: LULL1 binders on small-molecule microarray, primary screen, cell lysate, human LULL1 lysate, 635/667 nm fluorescence (AID 1092).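 Note: probe is lysate of COS7 cells overexpressing human LULL1; score merges per-feature 667 nm fluorescence with signal-to-noise.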 Conditions: hLULL1 lysate binding, 635 nm fluorescence, higher = more signal.
Assay [16] is described as follows: E. coli growth modulation, two-sided OD650, primary screen, E. coli filamentation project, strain DRC41, 24 h (AID 1093).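 Note: MC1000 strain lacking acrAB efflux and sulA so SOS filamentation is blocked; test concentration not given here.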 To be noted: OD650, 24 h, higher = more signal, called active from +8 up or from −8 down.
A short description of assay [17]: small-molecule microarray binders of probe aLefty2, primary screen, biochemical, biotinylated probe, 635/667 nm fluorescence (AID 1094).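 Note: score merges spot fluorescence near 667 nm with spot signal-to-noise ratio.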 Conditions: higher = more signal.
In assay [18] the test system is Noggin (protein binding on small-molecule microarray). In words: Noggin binders on small-molecule microarray, primary screen, biochemical, 635/667 nm fluorescence (AID 1095).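 Note: score merges 667 nm feature fluorescence with signal to noise over triplicate slides.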 Conditions: 635 nm fluorescence, higher = more signal.
The target in assay [19] is Neurogenic locus notch homolog protein 3 (Homo sapiens) (UniProt Q9UM47). In words: NOTCH3 binders on small-molecule microarray, primary screen, biochemical, 635/667 nm fluorescence (AID 1096). Conditions: NOTCH3 binding, 635 nm fluorescence, higher = more signal.
Assay [20] can be described thus: small-molecule microarray binders of probe aEGFR, primary screen, biochemical, biotinylated probe, 635/667 nm fluorescence (AID 1097).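 Note: probe is a biotinylated anti-EGFR antibody binding compounds printed on slides; score combines fluorescence near 667 nm and signal to noise of each spot.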 Conditions: higher = more signal.

The source made the active and inactive calls.

Sequence of Neurogenic locus notch homolog protein 2 (Homo sapiens) (Q04721 whole entry, looked up, canonical isoform): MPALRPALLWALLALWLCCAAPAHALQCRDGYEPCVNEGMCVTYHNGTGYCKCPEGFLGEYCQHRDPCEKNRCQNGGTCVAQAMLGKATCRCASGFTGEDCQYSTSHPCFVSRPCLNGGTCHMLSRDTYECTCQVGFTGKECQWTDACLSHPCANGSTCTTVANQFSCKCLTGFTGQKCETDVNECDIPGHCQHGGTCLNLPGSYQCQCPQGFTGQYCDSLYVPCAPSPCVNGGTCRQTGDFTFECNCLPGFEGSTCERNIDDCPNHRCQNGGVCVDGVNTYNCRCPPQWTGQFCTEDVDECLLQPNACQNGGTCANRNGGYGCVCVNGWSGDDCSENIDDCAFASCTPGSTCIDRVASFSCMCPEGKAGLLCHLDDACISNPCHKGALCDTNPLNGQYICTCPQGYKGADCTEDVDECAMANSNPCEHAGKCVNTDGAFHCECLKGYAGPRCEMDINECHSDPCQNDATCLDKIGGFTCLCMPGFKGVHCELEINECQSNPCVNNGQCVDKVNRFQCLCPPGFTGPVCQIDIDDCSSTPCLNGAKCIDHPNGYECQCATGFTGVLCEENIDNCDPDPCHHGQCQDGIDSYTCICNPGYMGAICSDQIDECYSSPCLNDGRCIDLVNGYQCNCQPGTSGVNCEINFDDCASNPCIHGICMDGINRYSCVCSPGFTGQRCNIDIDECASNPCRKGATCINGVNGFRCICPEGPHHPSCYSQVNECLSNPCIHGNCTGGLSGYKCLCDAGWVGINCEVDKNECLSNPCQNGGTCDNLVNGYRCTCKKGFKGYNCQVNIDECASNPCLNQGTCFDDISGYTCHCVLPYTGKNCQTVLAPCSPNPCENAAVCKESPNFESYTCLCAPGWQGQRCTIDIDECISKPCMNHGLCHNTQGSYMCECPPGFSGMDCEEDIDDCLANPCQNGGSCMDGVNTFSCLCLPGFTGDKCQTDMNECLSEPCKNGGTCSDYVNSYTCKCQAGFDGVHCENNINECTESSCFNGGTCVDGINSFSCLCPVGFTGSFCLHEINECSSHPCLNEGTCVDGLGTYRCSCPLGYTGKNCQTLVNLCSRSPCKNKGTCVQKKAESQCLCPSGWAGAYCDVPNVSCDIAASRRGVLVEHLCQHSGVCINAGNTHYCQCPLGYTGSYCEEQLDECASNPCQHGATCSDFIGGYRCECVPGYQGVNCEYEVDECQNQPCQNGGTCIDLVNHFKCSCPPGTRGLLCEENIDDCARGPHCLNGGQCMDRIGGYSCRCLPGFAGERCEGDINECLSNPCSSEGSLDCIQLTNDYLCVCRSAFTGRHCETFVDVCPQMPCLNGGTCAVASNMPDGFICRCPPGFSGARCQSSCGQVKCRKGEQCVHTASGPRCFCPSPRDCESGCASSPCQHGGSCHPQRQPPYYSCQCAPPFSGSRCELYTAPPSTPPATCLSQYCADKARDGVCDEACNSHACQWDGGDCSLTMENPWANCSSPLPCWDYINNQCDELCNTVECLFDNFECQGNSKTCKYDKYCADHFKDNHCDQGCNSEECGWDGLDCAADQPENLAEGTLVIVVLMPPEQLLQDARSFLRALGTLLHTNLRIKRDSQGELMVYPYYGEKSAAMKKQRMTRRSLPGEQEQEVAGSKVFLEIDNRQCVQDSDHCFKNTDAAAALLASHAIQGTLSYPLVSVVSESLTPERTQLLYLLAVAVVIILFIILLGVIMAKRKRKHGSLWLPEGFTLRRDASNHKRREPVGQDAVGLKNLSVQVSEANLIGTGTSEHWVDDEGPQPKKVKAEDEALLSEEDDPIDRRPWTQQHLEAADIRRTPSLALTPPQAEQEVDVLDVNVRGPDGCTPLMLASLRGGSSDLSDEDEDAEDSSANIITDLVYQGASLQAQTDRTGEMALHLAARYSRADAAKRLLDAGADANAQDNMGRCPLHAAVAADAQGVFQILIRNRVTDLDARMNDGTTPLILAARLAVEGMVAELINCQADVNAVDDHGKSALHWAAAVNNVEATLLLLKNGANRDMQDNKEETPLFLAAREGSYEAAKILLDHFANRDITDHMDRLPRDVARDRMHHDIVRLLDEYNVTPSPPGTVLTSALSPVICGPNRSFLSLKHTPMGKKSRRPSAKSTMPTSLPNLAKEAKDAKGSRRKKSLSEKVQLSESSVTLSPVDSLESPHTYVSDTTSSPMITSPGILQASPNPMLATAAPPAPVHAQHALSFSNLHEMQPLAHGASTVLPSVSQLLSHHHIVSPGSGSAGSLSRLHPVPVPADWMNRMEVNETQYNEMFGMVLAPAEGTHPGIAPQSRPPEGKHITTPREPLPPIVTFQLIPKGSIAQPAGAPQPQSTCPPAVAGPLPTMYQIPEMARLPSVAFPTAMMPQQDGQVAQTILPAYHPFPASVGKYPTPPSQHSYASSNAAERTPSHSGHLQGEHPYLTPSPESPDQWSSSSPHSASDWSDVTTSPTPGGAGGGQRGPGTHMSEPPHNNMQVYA
Sequence of Pro-neuregulin-1, membrane-bound isoform (Homo sapiens) (Q02297 whole entry, looked up, the tested form may be a part, canonical isoform): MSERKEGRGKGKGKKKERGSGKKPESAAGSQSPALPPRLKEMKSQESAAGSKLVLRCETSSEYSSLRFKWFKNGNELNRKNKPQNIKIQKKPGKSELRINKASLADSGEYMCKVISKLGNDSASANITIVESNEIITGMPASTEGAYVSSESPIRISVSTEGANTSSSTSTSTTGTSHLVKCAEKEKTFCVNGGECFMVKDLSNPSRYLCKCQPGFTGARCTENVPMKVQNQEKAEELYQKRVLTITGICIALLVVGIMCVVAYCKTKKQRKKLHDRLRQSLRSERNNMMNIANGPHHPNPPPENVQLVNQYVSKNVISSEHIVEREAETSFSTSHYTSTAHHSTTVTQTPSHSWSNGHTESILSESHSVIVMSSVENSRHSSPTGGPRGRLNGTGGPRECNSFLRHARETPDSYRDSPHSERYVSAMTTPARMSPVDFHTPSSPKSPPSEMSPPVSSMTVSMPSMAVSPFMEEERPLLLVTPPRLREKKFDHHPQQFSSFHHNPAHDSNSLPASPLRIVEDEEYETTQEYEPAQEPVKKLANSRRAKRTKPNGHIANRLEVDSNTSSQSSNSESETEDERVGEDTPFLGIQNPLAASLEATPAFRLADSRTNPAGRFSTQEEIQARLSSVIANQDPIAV
Sequence of Torsin-1A-interacting protein 2 (Homo sapiens) (Q8NFQ8 whole entry, looked up): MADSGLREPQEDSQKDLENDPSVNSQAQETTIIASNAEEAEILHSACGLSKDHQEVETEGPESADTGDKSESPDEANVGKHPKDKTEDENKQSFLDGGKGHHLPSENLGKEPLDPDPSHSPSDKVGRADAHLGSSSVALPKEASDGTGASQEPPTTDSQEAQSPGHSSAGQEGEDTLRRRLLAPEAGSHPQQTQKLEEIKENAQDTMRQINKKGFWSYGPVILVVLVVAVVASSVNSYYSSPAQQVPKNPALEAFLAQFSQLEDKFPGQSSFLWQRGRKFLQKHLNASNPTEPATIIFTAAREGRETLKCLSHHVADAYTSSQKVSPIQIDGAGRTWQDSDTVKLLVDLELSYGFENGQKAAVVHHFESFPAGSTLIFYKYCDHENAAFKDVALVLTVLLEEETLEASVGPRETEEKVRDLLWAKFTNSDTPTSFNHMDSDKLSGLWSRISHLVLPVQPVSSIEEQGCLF

Turning to `COC(=O)CC=C[C@@H](C)[C@@H](C=NOC(C)CN1CCCc2nc(C)c(C)cc21)NS(=O)(=O)c1ccc(C)cc1` (stereo not given in full), the composite z-score in assay [1] is -0.0882; in assay [2], 0.296; in assay [3], -0.0202; in assay [4], 0.469; in [5], 0.699; in assay [6], 0.257. The composite z-score was determined as 0.665 in assay [7]; 0.316 in [9]; 0.809 in assay [10]; 1.3 in assay [11]; 1.05 in assay [15]; 0.156 in assay [17]. For the same compound, the results for the composite z-score in assay [18], in assay [19] and in assay [20] were 0.629, 0.812 and -0.0158, respectively. Moreover, the z-score is 0.562 (inactive) in assay [8]; 0.207 (inactive) in assay [12]; 0.12 (inactive) in assay [13]; -0.0152 (inactive) in assay [14]; 0.644 (inactive) in assay [16].

Regarding `C=CC[C@@H]1C=C[C@H](ON=C(C)CCN2CCCCc3nc(C)c(C)cc32)[C@@H](CO)O1`, the composite z-score in [1] is 0.407; in [2], 1.57; in assay [3] it was -0.0704; in assay [4] it was 0.129; in assay [5], 0.145; in [6] it was 0.37. In addition, the composite z-score in [7] is 0.899; in assay [9], 0.238; in assay [10] it was 0.0053; in assay [11], 1.47; in assay [15], 1.77; in assay [17], -0.0769. Further, the figures for the composite z-score in assay [18], in [19] and in [20] were 1.21, 0.67 and 0.044, respectively. For the same compound, the z-score in assay [8] is 0.389 (inactive); in [12], -1.19 (inactive); in [13], 0.805 (inactive); in assay [14] it was -0.508 (inactive); in [16] it was -0.0376 (inactive).

For the compound `COc1ccc(O[C@H]2C=C[C@@H](c3ccccc3)O[C@@H]2CON=C(C)CCN2CCCc3nc(C)c(C)cc32)cc1`, the composite z-score was -0.353 in assay [1]; 0.0823 in [2]; -0.0812 in [3]; 0.076 in assay [4]; 0.476 in assay [5]; 0.626 in [6]. The composite z-score is 0.954 in assay [7]; 0.698 in assay [9]; -0.0328 in assay [10]; 1.42 in assay [11]; 1.56 in assay [15]; -0.0511 in assay [17]. Besides, the composite z-score in assay [18] is 0.485; in assay [19] it was 1.02; in assay [20], -0.0531. The z-score is -0.303 (inactive) in assay [8]; -0.571 (inactive) in assay [12]; -0.739 (inactive) in assay [13]; -0.706 (inactive) in [14]; 0.766 (inactive) in [16].

In the case of `CCCCOC(OCCCC)C(O)CSc1ccc2ccccc2c1` (stereo not given), the composite z-score in assay [1] is -0.283; in assay [2] it was 0.61; in assay [3], -0.0599; in [4], 0.291; in [5], 0.525; in assay [6], -0.213. The composite z-score in [7] was 0.461; in [9] it was 0.105; in assay [10] it was 0.157; in assay [11], 0.642; in assay [15] it was 0.556; in assay [17], -0.136. Further, the composite z-score in assay [18] was 0.542; in assay [19], 0.776; in assay [20], -0.15. For the same compound, the z-score was -1.52 (inactive) in [8]; 0.12 (inactive) in assay [12]; -2.25 (inactive) in assay [13]; 0.594 (inactive) in [14]; -0.419 (inactive) in [16].

`CC(C)[C@@H](OCc1ccccc1)[C@H](C)C=NO[C@H](C)c1cn([C@@H]2COC[C@H]2O)nn1`: the composite z-score in [1] is -0.478; in assay [2] it was 0.402; in assay [3], -0.0262; in [4] it was 0.281; in [5], 0.794; in assay [6], -0.0746. Moreover, the composite z-score in assay [7] is 1.07; in assay [9] it was -0.0844; in assay [10] it was 0.165; in [11], 1.55; in assay [15], 1.28; in assay [17], -0.162. Moreover, the composite z-score in assay [18] was 0.871; in assay [19], 0.968; in [20] it was -0.0111. Also, the z-score in assay [8] is 0.476 (inactive); in [12], -1.02 (inactive); in assay [13], -0.121 (inactive); in assay [14], 0.0703 (inactive); in [16] it was 1.13 (inactive).
